Test results: paper PMC10812921, “Transcriptional Coactivator BOB1 (OBF1, OCA-B) Modulates the Specificity of DNA Recognition by the POU-Domain Factors OCT1 and OCT2 in a Monomeric Configuration”

Assays:
POU1 (OCT1 POU domain) = POU1 (OCT1 POU domain) (human, UniProt P14859 260-458); experiment: EMSA-SELEX-seq; no BOB1; 20 mM Tris-HCl pH 7.6, 140 mM NaCl, 10% glycerol, 0.5 mM EDTA, 0.05% Triton X-100, 0.1 mg/mL BSA, 0.1 mg/mL poly(dI-dC), 5 mM DTT, room temperature, 20 min; high values mean tight binding; conditions: protein: recombinant; dsDNA, one strand shown
Sequence of POU1 (OCT1 POU domain) (P14859 260-458): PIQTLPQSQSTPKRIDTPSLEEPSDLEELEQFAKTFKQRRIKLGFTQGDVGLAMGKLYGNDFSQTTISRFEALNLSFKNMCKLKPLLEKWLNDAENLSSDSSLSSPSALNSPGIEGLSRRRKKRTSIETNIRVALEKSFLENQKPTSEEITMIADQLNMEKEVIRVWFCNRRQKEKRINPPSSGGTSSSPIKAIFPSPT
In short: (§1)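 After expression in E. coli BL21, tagged POU-domain proteins were purified under denaturing conditions and then renatured. Each binding reaction held 30 ng protein and 300 ng of a PCR-amplified double-stranded random 35-nt library in 20 μL Tris–HCl pH 7.6 binding buffer, with or without 28 ng coactivator protein, for 20 min at RT. Bands holding complexes were cut from native 6% PAGE, eluted and PCR-amplified across four rounds, and the output was Illumina-sequenced. The value given for binding preference is the share, in percent, of sequenced 8-mers fitting a motif pattern.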

POU2 (OCT2 POU domain) = biological target: T1, POU2 (OCT2 POU domain) (human, UniProt P09086 175-386); experiment: as above; conditions: protein: recombinant; dsDNA, one strand shown
T1 sequence: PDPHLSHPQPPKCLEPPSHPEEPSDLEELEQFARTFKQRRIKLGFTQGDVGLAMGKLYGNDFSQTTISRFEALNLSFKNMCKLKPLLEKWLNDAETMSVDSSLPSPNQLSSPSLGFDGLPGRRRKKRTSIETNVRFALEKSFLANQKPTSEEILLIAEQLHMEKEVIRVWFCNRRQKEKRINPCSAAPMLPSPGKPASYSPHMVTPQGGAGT
In short: as §1

[1] = biological target: POU1 (OCT1 POU domain);BOB1 (OBF1, OCA-B) (human;human, UniProt P14859;Q16633 260-458;1-256, |); experiment: EMSA-SELEX-seq; with BOB1 (ternary complex band); 20 mM Tris-HCl pH 7.6, 140 mM NaCl, 10% glycerol, 0.5 mM EDTA, 0.05% Triton X-100, 0.1 mg/mL BSA, 0.1 mg/mL poly(dI-dC), 5 mM DTT, room temperature, 20 min; high values mean tight binding; conditions: protein: recombinant;recombinant; copies: 1;1; dsDNA, one strand shown
In short: as §1

[2] = biological target: T2, POU2 (OCT2 POU domain);BOB1 (OBF1, OCA-B) (human;human, UniProt P09086;Q16633 175-386;1-256, |); experiment: as above; conditions: protein: recombinant;recombinant; copies: 1;1; dsDNA, one strand shown
T2 sequence 1: T1 sequence
T2 sequence 2: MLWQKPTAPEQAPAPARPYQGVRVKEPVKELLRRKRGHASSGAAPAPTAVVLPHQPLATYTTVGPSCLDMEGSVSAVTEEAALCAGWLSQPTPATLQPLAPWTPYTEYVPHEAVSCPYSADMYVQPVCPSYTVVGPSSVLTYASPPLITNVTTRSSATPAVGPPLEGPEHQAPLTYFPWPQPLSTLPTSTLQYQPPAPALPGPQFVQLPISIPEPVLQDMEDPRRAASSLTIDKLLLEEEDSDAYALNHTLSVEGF
In short: as §1

Row | Sequence | binding signal (POU1 (OCT1 POU domain)) | binding signal (POU2 (OCT2 POU domain)) | binding signal [1] | binding signal [2]
1 | ACCTAAAC | 0.013 % of ANNNNAAN 8-mers | 0.0178 % of ANNNNAAN 8-mers | 0.0211 % of ANNNNAAN 8-mers | 0.0223 % of ANNNNAAN 8-mers
2 | AAGGCAAC | 0.0187 % of ANNNNAAN 8-mers | 0.0167 % of ANNNNAAN 8-mers | 0.0195 % of ANNNNAAN 8-mers | 0.0264 % of ANNNNAAN 8-mers
3 | AGATGAAA | 0.0629 % of ANNNNAAN 8-mers | 0.0558 % of ANNNNAAN 8-mers | 0.0718 % of ANNNNAAN 8-mers | 0.0611 % of ANNNNAAN 8-mers
4 | ATAGGAAG | 0.0576 % of ANNNNAAN 8-mers | 0.0696 % of ANNNNAAN 8-mers | 0.0585 % of ANNNNAAN 8-mers | 0.0561 % of ANNNNAAN 8-mers
5 | ACGTAAAG | 0.0416 % of ANNNNAAN 8-mers | 0.0409 % of ANNNNAAN 8-mers | 0.0667 % of ANNNNAAN 8-mers | 0.0479 % of ANNNNAAN 8-mers
6 | ATCTTAAG | 0.0461 % of ANNNNAAN 8-mers | 0.0541 % of ANNNNAAN 8-mers | 0.0503 % of ANNNNAAN 8-mers | 0.0438 % of ANNNNAAN 8-mers
7 | AGGTGAAT | 0.108 % of ANNNNAAN 8-mers | 0.119 % of ANNNNAAN 8-mers | 0.071 % of ANNNNAAN 8-mers | 0.102 % of ANNNNAAN 8-mers
8 | ACAAGAAA | 0.0366 % of ANNNNAAN 8-mers | 0.0437 % of ANNNNAAN 8-mers | 0.0386 % of ANNNNAAN 8-mers | 0.0322 % of ANNNNAAN 8-mers
9 | ACATAAAC | 0.087 % of ANNNNAAN 8-mers | 0.106 % of ANNNNAAN 8-mers | 0.0652 % of ANNNNAAN 8-mers | 0.0751 % of ANNNNAAN 8-mers
10 | AGCGCAAA | 0.0263 % of ANNNNAAN 8-mers | 0.0305 % of ANNNNAAN 8-mers | 0.0324 % of ANNNNAAN 8-mers | 0.0215 % of ANNNNAAN 8-mers
11 | AAATGAAC | 0.115 % of ANNNNAAN 8-mers | 0.102 % of ANNNNAAN 8-mers | 0.11 % of ANNNNAAN 8-mers | 0.141 % of ANNNNAAN 8-mers
12 | ACATTAAA | 0.104 % of ANNNNAAN 8-mers | 0.125 % of ANNNNAAN 8-mers | 0.0624 % of ANNNNAAN 8-mers | 0.0611 % of ANNNNAAN 8-mers
13 | AGACCAAA | 0.0179 % of ANNNNAAN 8-mers | 0.0213 % of ANNNNAAN 8-mers | 0.0246 % of ANNNNAAN 8-mers | 0.0239 % of ANNNNAAN 8-mers
14 | ATTGCAAC | 0.0256 % of ANNNNAAN 8-mers | 0.0178 % of ANNNNAAN 8-mers | 0.0195 % of ANNNNAAN 8-mers | 0.0272 % of ANNNNAAN 8-mers
15 | ATCCGAAT | 0.0542 % of ANNNNAAN 8-mers | 0.0748 % of ANNNNAAN 8-mers | 0.0496 % of ANNNNAAN 8-mers | 0.066 % of ANNNNAAN 8-mers
16 | ATTTCAAA | 0.0866 % of ANNNNAAN 8-mers | 0.0852 % of ANNNNAAN 8-mers | 0.103 % of ANNNNAAN 8-mers | 0.0751 % of ANNNNAAN 8-mers
17 | ACTCGAAG | 0.0187 % of ANNNNAAN 8-mers | 0.0207 % of ANNNNAAN 8-mers | 0.0168 % of ANNNNAAN 8-mers | 0.0182 % of ANNNNAAN 8-mers
18 | AGCTGAAT | 0.0561 % of ANNNNAAN 8-mers | 0.0725 % of ANNNNAAN 8-mers | 0.0492 % of ANNNNAAN 8-mers | 0.0471 % of ANNNNAAN 8-mers
19 | ATAAGAAT | 0.114 % of ANNNNAAN 8-mers | 0.143 % of ANNNNAAN 8-mers | 0.0886 % of ANNNNAAN 8-mers | 0.0892 % of ANNNNAAN 8-mers
20 | AGACCAAG | 0.0137 % of ANNNNAAN 8-mers | 0.0121 % of ANNNNAAN 8-mers | 0.0164 % of ANNNNAAN 8-mers | 0.014 % of ANNNNAAN 8-mers
21 | ACTTTAAT | 0.0824 % of ANNNNAAN 8-mers | 0.103 % of ANNNNAAN 8-mers | 0.0558 % of ANNNNAAN 8-mers | 0.066 % of ANNNNAAN 8-mers
22 | ACGATAAA | 0.037 % of ANNNNAAN 8-mers | 0.0432 % of ANNNNAAN 8-mers | 0.0324 % of ANNNNAAN 8-mers | 0.0487 % of ANNNNAAN 8-mers
23 | ATTGAAAG | 0.0603 % of ANNNNAAN 8-mers | 0.0604 % of ANNNNAAN 8-mers | 0.0632 % of ANNNNAAN 8-mers | 0.0611 % of ANNNNAAN 8-mers
